28 molecules from PubChem BioAssay AID1445 (SRMLSC, 2008) can be followed below.

About 910 (0.41%) of roughly 220,000 compounds were called active.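 How the source made its calls: active means primary inhibition above the hit cutoff, then over 50% inhibition at one or more dose response concentrations (cut at about 23% in these data, passing the limit was not always enough); inconclusive means conflicting primary data, or primary hits not chosen for dose response; inactive means low primary inhibition, or under 50% at every dose.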 This excerpt belongs to a sample that is enriched for actives. Measured potencies and affinities stand elsewhere.

The target of this experiment is Aminopeptidase N (Plasmodium falciparum (isolate 3D7)) (UniProt O96935). As to the kind of experiment: P. falciparum M1AAP inhibitors, biochemical, fluorogenic H-Leu-NHMec substrate, 1536-well (AID 1445).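 Further: plate controls were DMSO full reaction for no effect and no enzyme background for full effect.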 To be noted: recombinant M1AAP, H-Leu-NHMec fluorogenic kinetic assay; at 30 µM, stronger effect = higher value unless noted.
Aminopeptidase N (Plasmodium falciparum (isolate 3D7)), sequence (O96935 whole entry, looked up): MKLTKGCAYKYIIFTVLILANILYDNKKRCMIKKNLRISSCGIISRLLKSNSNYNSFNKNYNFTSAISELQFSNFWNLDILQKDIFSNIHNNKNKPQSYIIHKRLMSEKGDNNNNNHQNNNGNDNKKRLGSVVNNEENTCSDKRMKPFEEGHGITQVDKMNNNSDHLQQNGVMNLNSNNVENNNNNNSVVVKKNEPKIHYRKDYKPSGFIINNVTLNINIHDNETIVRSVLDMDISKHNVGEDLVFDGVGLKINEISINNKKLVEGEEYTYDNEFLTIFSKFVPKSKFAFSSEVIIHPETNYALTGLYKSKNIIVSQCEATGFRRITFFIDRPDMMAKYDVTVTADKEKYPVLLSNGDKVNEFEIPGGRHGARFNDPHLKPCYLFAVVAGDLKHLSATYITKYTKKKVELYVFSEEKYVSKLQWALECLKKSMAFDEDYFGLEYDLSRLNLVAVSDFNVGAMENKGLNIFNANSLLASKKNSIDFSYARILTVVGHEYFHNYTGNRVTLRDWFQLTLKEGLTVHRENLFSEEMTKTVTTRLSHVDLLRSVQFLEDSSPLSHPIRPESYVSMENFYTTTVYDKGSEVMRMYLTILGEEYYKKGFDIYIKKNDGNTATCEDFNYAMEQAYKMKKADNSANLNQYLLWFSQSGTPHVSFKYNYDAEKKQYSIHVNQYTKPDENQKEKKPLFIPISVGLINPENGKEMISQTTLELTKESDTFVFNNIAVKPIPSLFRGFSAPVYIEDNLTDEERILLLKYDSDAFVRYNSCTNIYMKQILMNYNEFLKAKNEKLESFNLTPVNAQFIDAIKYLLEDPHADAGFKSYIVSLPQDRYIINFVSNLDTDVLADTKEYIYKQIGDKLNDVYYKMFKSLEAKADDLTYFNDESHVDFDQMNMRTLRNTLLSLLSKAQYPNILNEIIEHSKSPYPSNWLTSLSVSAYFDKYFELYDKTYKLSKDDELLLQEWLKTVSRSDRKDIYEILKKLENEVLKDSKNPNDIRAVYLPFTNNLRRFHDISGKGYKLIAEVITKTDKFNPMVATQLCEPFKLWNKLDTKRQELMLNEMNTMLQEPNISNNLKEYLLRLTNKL
Turning to `C=C(C)c1cccc(C(C)(C)NC(=O)Nc2cc(C)ccn2)c1`, the inhibition is 14.8% (inactive).
Regarding `N=C1/C(=C\c2ccc(-c3cc(Cl)cc(Cl)c3)o2)C(=O)N=C2SC=C(c3ccccc3)N12`, the inhibition was -3.79% (inactive).
As for `NC1=NC(=O)/C(=C\c2ccco2)S1`, the figure is 9.69% (inactive); as for `C=CCn1c(SCC(=O)NC23CC4CC(CC(C4)C2)C3)nc(O)cc1=O`, 24.7% (active); as for `CC1(C)CC(=O)C2=C(C1)Nc1ccccc1NC2c1ccccn1` (stereo not drawn), 8.61% (inactive).
Under `COc1ccc(NS(=O)(=O)c2cccc(-c3nnc4n3CCCCC4)c2)cc1` stands 20% (inactive); under `CCSc1nc(-c2ccccc2)c(C#N)c(=O)[nH]1`, -8.26% (inactive); under `Cc1ccc(S(=O)(=O)c2c(C)nn(-c3ccccc3)c2OC(=O)c2ccco2)cc1`, 6.34% (inactive).
Under `CCCOc1ccc(Cc2nc(N)nc(N)n2)cc1` stands -6.23% (inactive); under `Cc1cc2cc(C(c3nnnn3Cc3ccco3)N3CCc4ccccc4C3)c(=O)[nH]c2cc1C` (stereo not drawn), 14% (inactive); under `O=C(O)C(CO)N=Cc1c(O)c2ccccc2oc1=O` (stereo not drawn), 20.4% (inactive).
For `O=c1c(-c2nc3ccccc3s2)cccn1Cc1ccccc1`, the inhibition is 25.6% (active).
Turning to `Cc1ccc(-n2c(P(C)(=O)O)nc3ccccc32)cc1`, the inhibition was -0.56% (inactive).
Under `O=C(NNC(=O)c1ccccc1Br)c1ccccc1Cl` stands 5.77% (inactive).
Under `NS(=O)(=O)c1ccc(CCNC(=O)CSc2nc3ccsc3c(=O)n2CC(=O)O)cc1` stands 2.18% (inactive).
As for `O=[n+]1c2c(n([O-])c3cc(Br)ccc31)CCC2`, the figure is 16.4% (inactive); as for `O=C(O)c1cccc(S(=O)(=O)Nc2ccc(O)c(Sc3nc4ccccc4s3)c2)c1`, 22.2% (inactive); as for `O=C(c1nc2ccccn2c1CN1CCC(Cc2ccccc2)CC1)N1CCCC1`, 5.48% (inactive).
In the case of `CCn1c(O)c(N=NC(=O)Cn2ccc(C(F)(F)F)n2)c2ccccc21`, the inhibition is 5.05% (inactive).
As for `COc1ccc(C(=O)N2CCCC(CCC(=O)NCc3ccc(F)c(F)c3)C2)cc1F` (stereo not drawn), the figure is 3.11% (inactive).
For the molecule `O=C(Cn1nnc(-c2ccccc2)n1)N/N=C/c1cccc([N+](=O)[O-])c1O`, the inhibition was 7.92% (inactive).
Under `CSc1nnc(-c2cc3c(s2)-c2ccccc2CC3)o1` stands 18.2% (inactive); under `Cc1ncc(CO)c(/C=N/NC(=S)Nc2ccc(C(C)C)cc2)c1O`, 9.46% (inactive).
Under `Cc1ccc(-c2ccc(C3C(C#N)=C(N)Oc4n[nH]c(C)c43)o2)cc1` (stereo not drawn) stands 12.9% (inactive); under `Oc1c(Br)cc2oc3c(c2c1CNCc1ccccc1)CCCC3`, 33.9% (active); under `CC12CCC(=O)N1c1ccccc1C(=O)N2c1ccccc1` (stereo not drawn), 5.47% (inactive).
Under `Cn1cnnc1Sc1ccc(C(=O)OCC(=O)Nc2cc(Cl)cc(Cl)c2)cc1[N+](=O)[O-]` stands 3.75% (inactive); under `FC(F)(F)c1cc(-c2cccs2)nc2cc(-c3cccs3)nn12`, 2.78% (inactive).

By inhibition is commonly meant the relative decrease from the control value, in per cent.
